According to PubChem BioAssay AID463173 (ICCB-Longwood Screening Facility, Harvard Medical School, 2010):
The campaign covered roughly 52,000 compounds. About 1,700 (3.3%) were called active. Cut-off read from the data, not from the text of the source: active = survival mostly below about 52% (no sharp cut-off); inactive = mostly above about 56%. Only a selection was taken, and actives are over-represented in it overall.

The compounds below were run on Wild type (assay: growth inhibition of S. aureus wild type versus tarO mutant, primary screen, teichoic acid synthesis inhibitors, RN4220, OD600 (AID 463173)). Conditions: S. aureus RN4220 wild type/DeltatarO growth, OD600, 18 h, hits give low values, screened at 18.75 µg/mL (by protocol).

| SMILES | survival |
| --- | --- |
| Cc1ccc(C)c(NC(=O)Cn2cnc3nc4c(cc3c2=O)CCCC4)c1 | 72% (inactive) |
| COc1ccc(Cn2c(SCc3ccc(C(=O)NCCc4ccccc4)cc3)nc3cccnc32)cc1 | 77% (inactive) |
| COc1cc(SC)ccc1C(=O)N1CCn2c3c(c4cc(C)ccc42)CCCC31 (configuration not stated) | 85% (inactive) |
| CC(=O)N1CCc2cc(S(=O)(=O)NC(Cc3ccccc3)C(=O)Nc3ccc(Cl)cc3)ccc21 (configuration not stated) | 89% (inactive) |
| Cc1ccc(C)c(Cn2c(=O)n(CCCCC(=O)NCc3ccc4c(c3)OCO4)c(=O)c3ccccc32)c1 | 110% (inactive) |
| Cc1noc(C)c1S(=O)(=O)NCCc1csc2nc(-c3ccc(Cl)cc3)nn12 | 72% (inactive) |
| CC1CCN(S(=O)(=O)c2ccc3c(ccc(=O)n3CC(=O)NCc3ccccc3)c2)CC1 | 22% (inactive) |
| CCOC(=O)c1c(NC(=O)/C=C/c2ccc(OCC)cc2)sc2c1CCCC2 | 78% (inactive) |
| CCOC(=O)c1ccc(N2C(=O)c3[nH]nc(-c4ccc(OC)cc4)c3C2c2ccc(C)cc2)cc1 (configuration not stated) | 89% (inactive) |
| Cc1cc(C(F)F)n2nc(C(=O)Nc3ccc(F)c(Cl)c3)nc2n1 | 83% (inactive) |
| Cc1nc2sc(C(N)=O)c(N)c2c(-c2ccc(Br)cc2)c1C(=O)Nc1ccc(Cl)cc1 | -7% (active) |
| Cc1ccc(-c2nc(CCNC(=O)C(=O)Nc3ccc(C)c(Cl)c3)cs2)cc1 | 47% (inactive) |
| Cc1cccc(-c2nc(CSCC(=O)N3CCN(c4ccccc4)CC3)c(C)o2)c1 | 18% (active) |
| Cc1ccc(-c2cn3c(n2)sc2cc(C(=O)NCCCN4CCCCCC4)ccc23)cc1 | -1% (active) |
| Cc1ccc(-c2nc3ccccn3c2Nc2c(C)cccc2C)o1 | -20% (active) |
| CC(=O)NCCNc1nc2c(-c3ccc(C)cc3)nnn2c2ccccc12 | 82% (inactive) |
| CC1=CC(C)(C)N(CC(=O)c2ccccc2)c2ccc(C)cc21 | 109% (inactive) |
| O=C(Nc1cc2c(cc1C(=O)c1ccccc1)OCCO2)c1ccc(Br)cc1 | 86% (inactive) |
| COc1ccc(CNC(=O)c2cc3sccc3n2C)cc1 | 67% (inactive) |
| CCOc1ccc(CCNC(=O)c2cnc3c(-c4ccc(F)cc4)c(C)nn3c2C)cc1 | 85% (inactive) |
| CCOc1ccccc1NC(=O)c1cnn2c(C(F)F)cc(-c3ccccc3)nc12 | 52% (inactive) |
| O=C(NCc1ccc(F)cc1)C1CCCCN1S(=O)(=O)c1ccc(F)cc1 (configuration not stated) | 0% (active) |
| COc1cccc(Nc2sc(C(=O)c3ccc(F)cc3)c(N)c2C(=O)NCc2ccc(Cl)cc2)c1 | 0% (active) |

| SMILES | survival |
| --- | --- |
| CN(CC(=O)NCc1ccc(Cl)cc1)S(=O)(=O)c1ccc2c(c1)c(=O)n(C)c(=O)n2C | 81% (inactive) |
| Cc1nc(C)c(-c2csc(NCc3ccccc3)n2)s1 | 123% (inactive) |
| CCOc1ccccc1CNC(=O)Cn1ncn2nc(-c3cccs3)cc2c1=O | 93% (inactive) |
| O=C(Nc1cccc(C(=O)N2CCCCC2)c1)c1nsc2ccccc12 | 65% (inactive) |
| CCOC(=O)C1CCCN(C(=O)c2cc3c(Cl)nc4ccccc4c3s2)C1 (configuration not stated) | 41% (inactive) |
| COc1ccccc1C(=O)n1nc(-c2ccccc2)nc1NCc1ccc(Cl)cc1 | 66% (inactive) |
| COc1ccc(CCNC(=O)C(=O)NCC(c2ccc3c(c2)OCO3)N2CCOCC2)cc1OC (configuration not stated) | 73% (inactive) |
| COc1ccc(CNC(=O)CSc2nc(-c3ccc(OC)c(OC)c3)cc(C(F)(F)F)n2)cc1 | 83% (inactive) |
| CC(=O)N1N=C(N)SC1c1ccccc1 (configuration not stated) | 104% (inactive) |
| Cc1nn2c(C)c(C(=O)N3CCN(c4ccc(Cl)cc4)CC3)cnc2c1-c1ccc(F)cc1 | 72% (inactive) |
| CCOC(=O)CNC(=O)CSc1cn(CC(=O)N2CCCCCC2)c2ccccc12 | 99% (inactive) |
| O=C(NCCc1ccc(Cl)cc1)c1ccc(CS(=O)(=O)Cc2ccccc2F)o1 | -3% (active) |
| CCc1cccc(NC(=O)c2cc3c(s2)-c2ccccc2OC3)c1 | 86% (inactive) |
| Cc1ccc2c(c1)-c1cc(C)nn1C(c1cc(Br)ccc1O)N2 (configuration not stated) | 131% (inactive) |
| CC(C)=CCc1c(O)cc(O)c2c1OC(c1ccccc1)CC2=O (configuration not stated) | 1% (active) |
| CC(=O)N1c2ccc(S(=O)(=O)NCC3CCC(C(=O)Nc4cccc(C)c4)CC3)cc2CC1C (configuration not stated) | 91% (inactive) |
| COc1ccccc1N1CCN(C(=O)CN2C(=O)COc3ccc(S(=O)(=O)N4CCC(C)CC4)cc32)CC1 | 98% (inactive) |
| O=C(Nc1ccc(Br)c2cccnc12)c1cccc2ccccc12 | 35% (inactive) |
| CC(=O)Nc1ccc(S(=O)(=O)NC2=NCN(C(C)C)CN2)cc1 | 143% (inactive) |
| Cc1ccc2c(c1)-c1c(cnc3cc(-c4ccc(Cl)cc4)nn13)CO2 | 61% (inactive) |
| CCCCOc1ccc(Cn2c(=O)oc3ccccc32)cc1 | 113% (inactive) |
| Cc1ccc(NC(=O)CCC(=O)N2Cc3ccccc3Oc3ncccc32)cc1F | 82% (inactive) |
| CCOc1ccccc1N1CC(c2nc3ccccc3n2CCOc2ccccc2OC)CC1=O (configuration not stated) | 107% (inactive) |

| SMILES | survival |
| --- | --- |
| CCC(C)NC(=O)c1cccc(NC(=O)c2nsc3ccccc23)c1 (configuration not stated) | 76% (inactive) |
| Cc1ccccc1C(=O)NC1CCN(CC(=O)NC2CCCCC2)CC1 | 98% (inactive) |
| COC(=O)c1scc(-c2ccccc2)c1S(=O)(=O)Nc1cccc(C)c1C | 100% (inactive) |
| O=C(NCc1ccccc1Cl)c1ccc(NC(=O)N2CCSc3ccccc32)cc1 | 67% (inactive) |
| O=C(C1CCN(c2ncnc3c2nc2n3CCCCC2)CC1)N1CCN(c2ccccc2)CC1 | 71% (inactive) |
| Cc1cc(Br)ccc1NC(=O)CN1C(=O)c2cccnc2Sc2ccccc21 | 85% (inactive) |
| COc1ccccc1CNC(=O)Cn1ncn2c(cc3sccc32)c1=O | 76% (inactive) |
| CC(=O)Nc1ccc(S(=O)(=O)N2CCN(Cc3ccccc3Cl)CC2)cc1 | 117% (inactive) |
| Cc1cc(C)cc(NS(=O)(=O)c2ccc3[nH]cc(C(=O)NCc4ccccc4Cl)c(=O)c3c2)c1 | 111% (inactive) |
| CCN(CC)CCCNC(=O)c1c(C)oc2ncn(CC(C)C)c(=O)c12 | 81% (inactive) |
| Cc1nc2c(C(=O)NCc3ccccc3Cl)c[nH]n2c(=O)c1Cc1cccc(Cl)c1 | -15% (active) |
| COc1ccc2oc(=O)c(-c3csc(-c4ccc(Br)cc4)n3)cc2c1 | 80% (inactive) |
| CCOc1ccc(NC(=O)c2cc3c(C)nn(-c4ccccc4)c3s2)cc1 | 78% (inactive) |
| Cc1ccc(CNC(=O)Nc2cc(C(=O)NCc3cccc(F)c3)ccc2N2CCCC2)cc1 | 128% (inactive) |
| COc1ccc(C(CNC(=O)c2ccc(C)cc2)N2CCOCC2)cc1 (configuration not stated) | 92% (inactive) |
| FC(F)(F)c1cccc(Nc2nc3nonc3nc2Nc2ccc(Cl)cc2)c1 | -3% (active) |
| CCN(C(=O)c1cc2c(s1)-c1c(C)cccc1OC2)c1cc(C)ccc1C | 11% (active) |
| CCS(=O)(=O)NCC(c1ccco1)N1CCN(c2ccccc2)CC1 (configuration not stated) | 89% (inactive) |
| COCCCNC(=O)c1ccc(Cn2c(=O)c3ccccc3n(CC(=O)Nc3c(C)cccc3C)c2=O)cc1 | 83% (inactive) |
| CCOc1cc(Cl)c(S(=O)(=O)n2cc(C)nc2CC)cc1Cl | -7% (active) |
| COc1ccc(NC(=O)NC2COc3ccccc3C2)cc1Cl (configuration not stated) | 65% (inactive) |
| COc1ccc(-c2noc(-c3ccc(N4CCC(C)CC4)c([N+](=O)[O-])c3)n2)cc1OC | 89% (inactive) |
| COc1ccc(S(=O)(=O)n2nc(C)c(S(=O)(=O)N3CCCCC3)c2C)cc1 | 63% (inactive) |

| SMILES | survival |
| --- | --- |
| CC(C)(C)c1ccccc1NC(=O)CSc1nc(-c2cccs2)cc(C(F)(F)F)n1 | 10% (active) |
| O=C(Nc1ccc(C(=O)OCc2cc(=O)n3c4c(sc3n2)CCCC4)cc1)c1cccc(F)c1 | 81% (inactive) |
| Cc1ccc(Cn2c(SCC(=O)NCc3ccccc3Cl)nc3ccsc3c2=O)cc1 | -6% (active) |
| CCN(Cc1ccccc1)C(=O)c1cc2c(s1)-c1c(C)cccc1OC2 | 71% (inactive) |
| CCOC(=O)c1cnc2c(C)cc(Cl)cc2c1NCCc1ccc(OC)c(OC)c1 | 48% (inactive) |
| Cc1ccccc1NC(=O)Cn1c(=O)n(CCCC(=O)NCc2ccc3c(c2)OCO3)c(=O)c2ccccc21 | 91% (inactive) |
| COc1ccc(NC(=O)Cn2cc(S(=O)(=O)c3ccccc3)c(=O)c3cc4c(cc32)OCO4)cc1 | 79% (inactive) |
| COc1ccc(OC)c(NC(=O)c2nc(SCc3ccc(F)cc3)ncc2Cl)c1 | 100% (inactive) |
| CCOc1ccc(NC(=O)c2cc3c(s2)-c2ccccc2OC3)cc1 | 100% (inactive) |
| CN(C)C(=O)CN(C#N)c1nc(Cl)nc(N(C)C)n1 | 110% (inactive) |
| CS(=O)(=O)N1CCN(C(=O)c2ccccc2)CC1 | 110% (inactive) |
| CCOC(=O)c1c(C)[nH]c(C)c1S(=O)(=O)N1CCC(C(=O)Nc2ccc(OCC)cc2)CC1 | -3% (active) |
| CCOc1ccc(-c2nc(SCC(=O)NC3CCCC3)c(-c3ccccc3)[nH]2)cc1OC | 73% (inactive) |
| COc1ccc(-c2cc(C(F)(F)F)n3nc(C(=O)NCC45CC6CC(CC(C6)C4)C5)cc3n2)cc1 | 62% (inactive) |
| Nc1ccc2nc(CCc3ccccc3)[nH]c2c1 | 106% (inactive) |
| Cc1ccc(C(=O)NCc2nnnn2-c2ccc(C)c(C)c2)cc1 | 82% (inactive) |
| O=C(Cc1cccc([N+](=O)[O-])c1)NCc1nc2cccnc2n1Cc1ccc(F)cc1 | 133% (inactive) |
| COc1cccc(-c2ccc3c(N)c(C(=O)c4ccc(F)cc4)sc3n2)c1 | 10% (active) |
| COc1ccc(NC(=O)c2cc3c([nH]c2=O)CC(c2ccccc2)CC3=O)cc1 (configuration not stated) | 63% (inactive) |
| COc1ccccc1C(=O)Nc1ccc(C(=O)OCc2cc(=O)n3ccsc3n2)cc1 | 72% (inactive) |
| Cc1nn2c(C)c(C(=O)NCCc3ccccc3)cnc2c1-c1ccccc1 | 55% (inactive) |
| COc1ccc2c(c1)CCc1c(C(=O)Nc3c(C)nn(Cc4ccc(C)cc4)c3C)noc1-2 | 16% (active) |
| Cc1ccc(Nc2nc(C(N)=O)c(NC(=O)c3ccccc3Br)s2)cc1 | 71% (inactive) |
